Compound activity: PubChem BioAssay, National Center for Advancing Translational Sciences (NCATS)
VACV mCherry inh = qHTS for Stage-Specific Inhibitors of Vaccinia Orthopoxvirus: mCherry Reporter Primary qHTS; Vaccinia virus mCherry reporter infection, fluorescence; Potency, µM (highest dose often 36.5 µM), for the others: top-dose activity change, negative = inhibition, hits mostly inhibitors; hit rate 0.63% among 310,000; calls by dose curve; tested in A549 cells; also: nearly all actives have a fitted effect of over 35% in size
Vaccinia Venus = qHTS for Stage-Specific Inhibitors of Vaccinia Orthopoxvirus: Venus Reporter Primary qHTS | Vaccinia virus Venus reporter expression, fluorescence | hit rate 0.46% among 330,000 | Potency, µM (doses to about 36.5 µM), inactives show top-dose activity change, negative = inhibition, most hits filed as inhibitors; calls by dose curve; tested in A549 cells; also: nearly all actives have a fitted effect of over 30% in size
Lassa entry inh = qHTS for Inhibitors of binding or entry into cells for Lassa Virus | Lassa virus pseudotype entry inhibition, cell reporter | Potency, µM (series often up to 37.9 µM), without a hit: at the highest dose activity change, negative = inhibition, actives largely listed as inhibitors | hit rate 1.2% among 300,000 | AID 540256, 2011; calls by dose curve; tested in HEK293 cells; also: nearly all actives have a fitted effect of over 50% in size
HCV inh = qHTS Assay for Inhibitors of Hepatitis C Virus (HCV). Potency, µM (titrated, usually from 41.8 µM), for inactives: at the top dose activity change, negative = inhibition, actives largely listed as inhibitors. Huh7.5.1 HCVcc-Cre infection, luciferase reporter, 44 h. AID 651820, 2012. hit rate 3.4% among 340,000; active = well fitted inhibition curve with a large enough effect; inconclusive = small, poorly fitted or top-dose-only effect, or another doubt; inactive = no such curve, though single readings can be large or run the other way
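Seed cells (1,000/well) for 4 h; treat with compound and infect with HCVcc-Cre, moi about 0.5. Incubate 44 h, then detect luciferase activity.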
Marburg entry inh = qHTS for inhibitors of binding or entry into cells for Marburg Virus | Potency, µM (highest dose often 37.8 µM), without a hit: at the top dose activity change, negative = inhibition, hits mostly inhibitors | Marburg virus pseudotyped entry inhibition, cell reporter | hit rate 1.8% among 300,000; calls by dose curve; tested in HEK293 cells
FMDV antiviral = High Throughput Screening for Foot and Mouth Disease Virus Antivirals; FMDV antiviral cell-based qHTS; Potency, µM (top dose mostly 57.9 µM), without a hit: at the top dose activity change, negative = inhibition, most hits filed as inhibitors; hit rate 1.2% among 410,000; calls by dose curve; tested in HEK293T cells; also: read-out not given here; nearly all actives have a fitted effect of over 45% in size
The depositor's hits bear a star; i = inactive; ? = inconclusive; / = no result given; ! = not active in a repeat; [ ] = another dose, or the depositor's remark. The list is not random: actives were taken first. Their share in the collection is about 5.3%. % is scaled to controls: 0 for no effect and ±100 for the full control effect; potency is read from the fitted curve at half-maximal effect.

SMILES | VACV mCherry inh | Vaccinia Venus | Lassa entry inh | HCV inh | Marburg entry inh | FMDV antiviral
COc1cc(/C=C/C(=O)NC(=O)c2ccccc2O)ccc1OC(C)=O | 5.6µM* | ? | / | -16% | / | 35%
Cc1ccc(NC(=O)c2ccc(Cl)c(N3C(=O)C=CC3=O)c2)cc1 | / | ? | -9% | 6% | -1% | 40µM*
CSC[C@H]1CN(c2ccc(Br)cc2)C(=O)[C@H]1CC(=O)Nc1ccccc1 | / | / | -31%[46.1 µM] | / | / | /
CCOCCCNC(=S)NCCNc1nc2c(C)cccc2cc1C#N | -7% | -22% | 2% | -24% | ? | /
CC[N+](C)(C(=O)O)/C(=C\c1ccccc1)c1ccnc2ccccc12 (centres undefined) | -19% | 29% | / | / | / | /
CC(=O)Nc1ccc(C#Cc2ccc(NC(C)=O)cc2)cc1 | -16% | -6% | 7.3µM* | -6% | 4.6µM* | /
NC(=O)NC1CCCc2c1[nH]c1ccc(Cl)cc21 (centres undefined) | i | -3% | / | 6.3µM* | 4% | -34%
CC(Oc1ccccc1)C(=O)N[C@@H]1C(=O)N2C(C(=O)O)C(C)(C)S[C@H]12 (some centres undefined) | i | -9% | / | / | / | /
COc1cccc(CNC(=O)CSc2n[nH]c(-c3ccccc3Cl)n2)c1 | -7% | -5% | -19%[46.1 µM] | / | / | -29%
Cc1ccc2cccc(OCCOCCOc3ccccc3Br)c2n1 | -16% | -3% | -16% | ? | -18% | -16%
Cc1sc2nc(-c3ccccn3)[nH]c(=O)c2c1-c1ccccc1 | ? | -9% | ? | 10µM* | ? | 7%
CCOc1ccc(OCc2ccc(C(=O)N/N=C(\C)c3ccccn3)cc2)cc1 | 1.8µM* | ? | 11µM* | ? | 7.9µM* | -18%
C=CCc1cccc(/C=N/NC(=O)C[n+]2ccccc2)c1O | / | / | / | -12% | / | -10%
COCc1nc(-c2ccc(-c3ccccc3)nc2OC)no1 | -19% | -9% | 9% | 14µM* | 14% | 57%
CCOc1ccc(-c2cc(NC(=O)Nc3ccccc3C(F)(F)F)c(C(=O)OC)s2)cc1 | -30% | -24% | ? | / | 17%[46.1 µM] | 19%
O=c1[nH]c(/C=C/c2ccc(Br)cc2)nc2ccccc12 | / | / | / | 6% | / | 46%
CCOC(=O)/C(C#N)=C/c1cc(C)n(-c2ccc(C)cc2)c1C | -11%[1.46 µM] | -25% | ? | 8.9µM* | ? | -8%
CC(C)c1ccc(-c2noc(C3CCCN(C(=O)c4ccc(F)cc4F)C3)n2)cc1 (centres undefined) | / | / | ? | 11µM* | ? | ?
CCC(C)Oc1ccc(/C=C/c2[nH]c(=O)[nH]c(=O)c2[N+](=O)[O-])cc1OC (centres undefined) | i | -4% | -10%[46.1 µM] | 24% | ? | 32µM*
c1ccc2c(NCCc3c[nH]c4ccccc34)c3ccccc3nc2c1 | ? | 8.9µM* | / | 14µM* | / | ?
Cc1ncc2c(c1CNC(=O)c1ccc3c(c1)OCO3)CCN(C(=O)c1ccc3ccccc3c1)C2 | -7% | -27% | / | / | / | -9%
O=C(c1ccc(COc2ccccc2Cl)o1)N1CCN(Cc2ccc3c(c2)OCO3)CC1 | i | -16% | ? | ? | ? | 35µM*!
COc1ccc(/C=C2\CN(Cc3ccccc3)C/C(=C\c3ccc(OC)c(O)c3)C2=O)cc1O | 7.9µM* | ? | ? | 6.3µM* | ? | -12%
CCc1cc(C(=O)N(C)CC(=O)Nc2c(Cl)cccc2Cl)sc1C | i | -11% | 8.9µM* | -27% | ? | -19%
Cc1nc(NCCc2ccc(S(N)(=O)=O)cc2)c2c(C)c(C)sc2n1 | ? | ? | ? | 1µM* | ? | 22µM*
SMILES | VACV mCherry inh | Vaccinia Venus | Lassa entry inh | HCV inh | Marburg entry inh | FMDV antiviral
O=C(Nc1nccs1)c1ccc(-c2cccc([N+](=O)[O-])c2)o1 | 3% | -1% | ? | -14% | ? | 18%
COc1cccc(CNC(=O)CCC2CCCN(C(=O)c3cc4ccccc4o3)C2)c1 (centres undefined) | -19% | -20% | ? | ? | 11µM* | 2%
CC1CN(S(=O)(=O)c2ccc(C(=O)Nc3nnc(-c4ccc5c(c4)CCCC5)o3)cc2)CC(C)O1 (centres undefined) | 8.9µM* | ? | / | -14% | 0% | -28%
COc1ccc(OC)c(C(=O)Nc2c(O)ccc3ccccc23)c1 | 13µM* | ? | ? | ? | 6% | 19%
Cc1cccc(NC(=S)N(CCCN2CCOCC2)Cc2cn(C)c3ccccc23)c1 | -9% | -13% | ? | -25% | ? | -8%
CC1(C)Cc2nc3oc4c(N(CCO)Cc5ccccc5)ncnc4c3cc2CO1 | / | / | ? | ? | 0% | 32µM*
OC(Br)C(O)C(O)N1CCCc2ccccc21 (centres undefined) | -28% | -26% | / | / | / | /
Cn1c(/C=C/c2ccc(Br)cc2)c([N+](=O)[O-])c(=O)n(C)c1=O | 13µM* | ? | ? | ? | ? | 16µM*
O=C(CSc1nc2ccccc2[nH]1)Nc1cc(C(F)(F)F)ccc1N1CCOCC1 | ? | ? | -27% | ? | -17% | ?
Cc1ccc(NC(=O)C2(C)CCN2C(=O)Cc2ccccc2Cl)cc1C (centres undefined) | 27% | -14% | / | / | / | -6%
COC(=O)N[C@H](c1ccccc1)C(C(=O)OC)C(=O)OC | / | / | / | / | 28%[14.2 µM] | /
CN(C)CCC=C1c2ccccc2CCc2ccccc21 | ? | -16% | 9.2µM* | ? | 12µM*! | ?
COc1ccc(-c2cn[nH]c2-c2ccc(OCc3ccccc3)cc2O)cc1OC | 11µM* | ? | ? | ? | ? | ?
COC(=O)[C@]12CCCCC=C1N(Cc1ccccc1)C(=O)[C@H](CC(=O)NCc1ccccc1)C2 | -11% | -18% | / | / | / | -5%
Cc1nc(-c2ccc(NC(=O)c3ccccc3C)cc2)cs1 | ? | ? | ? | ? | ? | -5%
Cc1nn(CC(=O)NCCc2ccccc2)c(=O)c2ccccc12 | -17% | -11% | 0% | 4% | 1% | -17%
COC(=O)c1ccc(CSc2nc3ccccc3c(=O)n2-c2ccc(OC)c(OC)c2)o1 | -25% | -21% | ? | 10µM* | -5% | /
CCN(CC)C(=O)c1cccc(-c2csc(C(O)c3cccc(Cl)c3)n2)c1 (centres undefined) | i | -11% | / | / | / | 28µM*
Cc1cc(N(C)C)cc(C)c1C=O | -12% | -11% | / | / | / | /
CC1C(=O)N(Cc2cn(CC3CCCCC3)nn2)CCS(=O)(=O)N1Cc1ccc(-c2ccc(Cl)c(Cl)c2)cc1 (centres undefined) | -5% | -21% | ? | / | / | ?
CCc1nnc(N2CCN(c3ncnc4c3oc3ccccc34)CC2)s1 | -12% | -6% | 4% | -6% | 0% | 22µM*
CC(C)(C)NC(=O)c1cccc(NC(=O)c2ccco2)c1 | / | -5% | 4% | -20% | 12% | 5%
CC(C)C1C(=O)N(Cc2cn(CC3CCCCC3)nn2)CCS(=O)(=O)N1Cc1ccc(-c2ccc(Cl)cc2)cc1 (centres undefined) | 10µM* | ? | ? | / | / | -26%
